Hit rate of the full screen: of about 5,500 compounds, about 2,000 (36%) were called active. Inconclusive results (about 18%) are left out. Cut-off read from the data, not from the text of the source: active = normalized growth mostly below about 0.91 (no sharp cut-off); inconclusive = no clear call, values can overlap the other calls; inactive = mostly above about 0.92. This is one part of the list.
Experiment: chemical genetic growth profiling, strain panel (AID 1159580);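 note: tested at 20 µM; growth read once vehicle control cultures reached saturation at 30 °C; 1 = growth at the plate median or of vehicle wells; lower values mean less growth of the strain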
Conditions: growth OD

Measured: normalized growth

CCC1(CC)C(=O)C=CNC1=O
inactive: S. cerevisiae deletion strains, locus YJR066W, strain TOR1, stronger effect = lower value 0.961 | S. cerevisiae deletion strains, locus YKL009W, strain mrt4, stronger effect = lower value 1 | S. cerevisiae deletion strains, locus YKL068W, stronger effect = lower value 1 | S. cerevisiae deletion strains, locus YKL085W, strain MDH1 (second series), stronger effect = lower value 1 | S. cerevisiae deletion strains, locus YKL085W, strain MDH1, stronger effect = lower value 1 | S. cerevisiae deletion strains, locus YKL160W, strain elf1, stronger effect = lower value 0.992 | S. cerevisiae deletion strains, locus YKL190W, strain CNB1, stronger effect = lower value 1 | S. cerevisiae deletion strains, locus YKR001C, strain vps1, stronger effect = lower value 0.983 | S. cerevisiae deletion strains, locus YKR026C, strain gcn3, stronger effect = lower value 0.97 | S. cerevisiae deletion strains, locus YKR091W, strain srl3, stronger effect = lower value 1 | S. cerevisiae deletion strains, locus YLL001W, strain dnm1, stronger effect = lower value 0.985 | S. cerevisiae deletion strains, locus YLL026W, stronger effect = lower value 0.99 | S. cerevisiae deletion strains, locus YLL041C, strain sdh2, stronger effect = lower value 0.985 | S. cerevisiae deletion strains, locus YLR027C, strain aat2, stronger effect = lower value 0.996 | S. cerevisiae deletion strains, locus YLR039C, strain RIC1, stronger effect = lower value 1.01 | S. cerevisiae deletion strains, locus YLR058C, strain SHM2, stronger effect = lower value 1.01 | S. cerevisiae deletion strains, locus YLR102C, strain apc9, stronger effect = lower value 1.01 | S. cerevisiae deletion strains, locus YLR113W, strain HOG1, stronger effect = lower value 0.988 | S. cerevisiae deletion strains, locus YLR221C, strain rsa3, stronger effect = lower value 1.01 | S. cerevisiae deletion strains, locus YLR258W, strain gsy2, stronger effect = lower value 1.01 | S. cerevisiae deletion strains, locus YLR262C, strain YPT6 (second series), stronger effect = lower value 1.02 | S. cerevisiae deletion strains, locus YLR262C, strain YPT6, stronger effect = lower value 1.01 | S. cerevisiae deletion strains, locus YLR268W, strain sec22, stronger effect = lower value 1.01 | S. cerevisiae deletion strains, locus YLR320W, strain mms22, stronger effect = lower value 1.02 | S. cerevisiae deletion strains, locus YLR330W, strain CHS5, stronger effect = lower value 1.01 | S. cerevisiae deletion strains, locus YLR342W, strain FKS1 (second series), stronger effect = lower value 1.06 | S. cerevisiae deletion strains, locus YLR342W, strain FKS1, stronger effect = lower value 1.01 | S. cerevisiae deletion strains, locus YLR357W, strain rsc2, stronger effect = lower value 1 | S. cerevisiae deletion strains, locus YLR370C, strain arc18, stronger effect = lower value 0.997 | S. cerevisiae deletion strains, locus YLR371W, strain rom2, stronger effect = lower value 1.01 | S. cerevisiae deletion strains, locus YLR384C, strain iki3, stronger effect = lower value 0.995 | S. cerevisiae deletion strains, locus YLR418C, strain cdc73, stronger effect = lower value 1.02 | S. cerevisiae deletion strains, locus YML016C, strain PPZ1, stronger effect = lower value 1 | S. cerevisiae deletion strains, locus YML032C, strain rad52, stronger effect = lower value 0.997 | S. cerevisiae deletion strains, locus YML120C, strain ndi1, stronger effect = lower value 0.994 | S. cerevisiae deletion strains, locus YML124C, strain tub3, stronger effect = lower value 1.01 | S. cerevisiae deletion strains, locus YMR058W, strain fet3, stronger effect = lower value 0.989 | S. cerevisiae deletion strains, locus YMR078C, strain ctf18, stronger effect = lower value 1.01 | S. cerevisiae deletion strains, locus YMR125W, strain sto1, stronger effect = lower value 0.973 | S. cerevisiae deletion strains, locus YMR129W, stronger effect = lower value 0.991 | S. cerevisiae deletion strains, locus YMR205C, strain PFK2, stronger effect = lower value 1.05 | S. cerevisiae deletion strains, locus YMR223W, strain ubp8, stronger effect = lower value 1.02 | S. cerevisiae deletion strains, locus YMR231W, strain pep5, stronger effect = lower value 0.998 | S. cerevisiae deletion strains, locus YMR263W, strain SAP30, stronger effect = lower value 0.995 | S. cerevisiae deletion strains, locus YMR307W, strain GAS1, stronger effect = lower value 1.01 | S. cerevisiae deletion strains, locus YNL067W, strain RPL9B, stronger effect = lower value 0.981 | S. cerevisiae deletion strains, locus YNL071W, strain lat1, stronger effect = lower value 0.994 | S. cerevisiae deletion strains, locus YNL128W, strain TEP1, stronger effect = lower value 1.03 | S. cerevisiae deletion strains, locus YNL183C, strain NPR1, stronger effect = lower value 0.958 | S. cerevisiae deletion strains, locus YNL209W, strain ssb2, stronger effect = lower value 1 | S. cerevisiae deletion strains, locus YNL233W, strain BNI4, stronger effect = lower value 0.978 | S. cerevisiae deletion strains, locus YNL248C, strain rpa49, stronger effect = lower value 0.96 | S. cerevisiae deletion strains, locus YNL250W, strain rad50, stronger effect = lower value 1.02 | S. cerevisiae deletion strains, locus YNL271C, strain bni1, stronger effect = lower value 1.01 | S. cerevisiae deletion strains, locus YNL298W, strain CLA4, stronger effect = lower value 1 | S. cerevisiae deletion strains, locus YNL307C, strain MCK1, stronger effect = lower value 1.02 | S. cerevisiae deletion strains, locus YNL322C, strain KRE1 (second series), stronger effect = lower value 0.992 | S. cerevisiae deletion strains, locus YNL322C, strain KRE1, stronger effect = lower value 0.999 | S. cerevisiae deletion strains, locus YNR049C, strain mso1, stronger effect = lower value 0.994 | S. cerevisiae deletion strains, locus YNR052C, strain pop2, stronger effect = lower value 1.01 | S. cerevisiae deletion strains, locus YOL006C, strain TOP1, stronger effect = lower value 0.966 | S. cerevisiae deletion strains, locus YOL012C, strain htz1 0.962 | S. cerevisiae deletion strains, locus YOL147C, strain pex11, stronger effect = lower value 1.01 | S. cerevisiae deletion strains, locus YOR001W, strain rrp6, stronger effect = lower value 0.971 | S. cerevisiae deletion strains, locus YOR061W, strain CKA2, stronger effect = lower value 1.01 | S. cerevisiae deletion strains, locus YOR069W, strain VPS5, stronger effect = lower value 1.01 | S. cerevisiae deletion strains, locus YOR070C, strain gyp1, stronger effect = lower value 1 | S. cerevisiae deletion strains, locus YOR080W, strain dia2, stronger effect = lower value 0.999 | S. cerevisiae deletion strains, locus YOR083W, strain WHI5, stronger effect = lower value 0.984 | S. cerevisiae deletion strains, locus YOR106W, strain vam3, stronger effect = lower value 1.01 | S. cerevisiae deletion strains, locus YOR136W, strain idh2, stronger effect = lower value 0.994 | S. cerevisiae deletion strains, locus YOR144C, strain elg1, stronger effect = lower value 1 | S. cerevisiae deletion strains, locus YOR184W, strain ser1, stronger effect = lower value 1.02 | S. cerevisiae deletion strains, locus YOR231W, strain MKK1, stronger effect = lower value 0.98 | S. cerevisiae deletion strains, locus YOR265W, strain rbl2, stronger effect = lower value 0.996 | S. cerevisiae deletion strains, locus YOR270C, strain vph1, stronger effect = lower value 0.994 | S. cerevisiae deletion strains, locus YOR290C, strain snf2, stronger effect = lower value 0.965 | S. cerevisiae deletion strains, locus YOR316C, strain cot1, stronger effect = lower value 1.01 | S. cerevisiae deletion strains, locus YPL051W, strain arl3, stronger effect = lower value 0.985 | S. cerevisiae deletion strains, locus YPL078C, strain atp4, stronger effect = lower value 0.968 | S. cerevisiae deletion strains, locus YPL106C, strain sse1, stronger effect = lower value 1 | S. cerevisiae deletion strains, locus YPL240C, strain hsp82, stronger effect = lower value 1.02 | S. cerevisiae deletion strains, locus YPL256C, strain CLN2, stronger effect = lower value 1.01 | S. cerevisiae deletion strains, locus YPR119W, strain clb2, stronger effect = lower value 1 | S. cerevisiae deletion strains, locus YPR141C, strain kar3, stronger effect = lower value 1 | S. cerevisiae deletion strains, locus YPR163C, strain tif3, stronger effect = lower value 1.01 | S. cerevisiae deletion strains, locus YPR167C, strain met16, stronger effect = lower value 1.01 | S. cerevisiae deletion strains, strain wtn01, stronger effect = lower value 1.02 | S. cerevisiae strains, strain wild type, stronger effect = lower value 0.996
